From PubChem BioAssay (Tox21) come the findings set out here.

Values joined by “and” are separate entries in the source; they are usually repeats but may differ in a detail not shown here. Equal values may be shown once. Results filed as inconclusive are left out. Where a structure was tested more than once in an assay, its records may differ in their call. Active and inactive are the calls of the source. Unless noted, calls come from the whole dose curve; as a rule, active = well fitted curve in the direction sought with a large enough effect in the repeat runs; inconclusive = weak or mixed curves; inactive = no such curve, though single readings can be large; an effect the other way counts as inactive or inconclusive.

The nature of test [1]: A CellTox Green Cytotoxicity Assay to monitor cytotoxicity in HEK293 cells - 32 hour (AID 1224881). Note: nearly all actives have a fitted effect of over 40% in size. Note: potency is the fitted concentration of half-maximal effect. Particulars: CellTox Green fluorescence; series mostly up to 76.8 µM. Summed up:
(§1)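 Cells (HEK293, 600/well) and dye reagent are dispensed together. After 5 h at 37 C, 23 nL compound is pinned in. Plates stay at 37 C for 40 h with fluorescence read at 0h, 8h, 16h, 24h, 32h and 40h.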

Test [2] in a line: A CellTox Green Cytotoxicity Assay to monitor cytotoxicity in HepG2 cells - 0 hour (AID 1224882). Note: nearly all actives have a fitted effect of over 35% in size. To be noted: CellTox Green fluorescence; series mostly up to 76.8 µM. In a few lines: (§2)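 Cells and non-lytic dye reagent are dispensed together (600 HepG2 cells/well) and incubated 5 h before DMSO compound transfer. Kinetic fluorescence is then recorded in the same wells during 40 h at 37 C.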

Test [3] can be described thus: A CellTox Green Cytotoxicity Assay to monitor cytotoxicity in HepG2 cells - 32 hour (AID 1224883). Note: nearly all actives have a fitted effect of over 50% in size. Note: potency is the fitted concentration of half-maximal effect. To be noted: CellTox Green fluorescence; series mostly up to 76.8 µM. In a few lines: as §2
The nature of test [4]: A CellTox Green Cytotoxicity Assay to monitor cytotoxicity in HEK293 cells - 8 hour (AID 1224884). Note: nearly all actives have a fitted effect of over 35% in size. Note: potency is the fitted concentration of half-maximal effect. Particulars: CellTox Green fluorescence; series mostly up to 76.8 µM. Summed up: as §1
A short description of test [5]: qHTS RealTime-Glo MT Cell Viability Assay in HepG2 cells - 16 hour (AID 1224885). Note: nearly all actives have a fitted effect of over 50% in size. Note: potency is the fitted concentration of half-maximal effect. To be noted: RealTime-Glo luminescence; series mostly up to 76.8 µM. Summed up: (§3)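 HepG2 cells were seeded at 600 cells/well together with NanoLuc luciferase and a cell-permeant prosubstrate, preincubated 5 h at 37 C/5% CO2, then pin-dosed with compounds in DMSO. Nonlytic luminescence from viable cells was read at each time point.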

Test [6] can be described thus: qHTS RealTime-Glo MT Cell Viability Assay in HEK293 cells - 24 hour (AID 1224886). Note: nearly all actives have a fitted effect of over 50% in size. Note: potency is the fitted concentration of half-maximal effect. Particulars: RealTime-Glo luminescence; series mostly up to 76.8 µM. In a few lines:
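HEK293 cells were seeded at 600 cells/well together with NanoLuc luciferase and cell-permeant prosubstrate, preincubated 5 h at 37 C/5% CO2, then given compound in DMSO by pintool. Luminescence from viable-cell prosubstrate reduction was read repeatedly over 40 h.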

Test [7] in a line: qHTS RealTime-Glo MT Cell Viability Assay in HEK293 cells - 8 hour (AID 1224887). Note: nearly all actives have a fitted effect of over 50% in size. Note: potency is the fitted concentration of half-maximal effect. To be noted: RealTime-Glo luminescence; series mostly up to 76.8 µM. In a few lines: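 Real-time viability in HEK293: signal arises when living cells convert a prosubstrate for NanoLuc in the medium, so luminescence tracks viable cell number. Compound (23 nL, DMSO) added 5 h post-seeding; kinetic reads at 0–40 h, 37 C.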
On the technique in general: Quantitative high-throughput screening tests each substance at several concentrations.

Test [8] in a line: A CellTox Green Cytotoxicity Assay to monitor cytotoxicity in HepG2 cells - 8 hour (AID 1224890). Note: nearly all actives have a fitted effect of over 45% in size. Note: potency is the fitted concentration of half-maximal effect. Particulars: CellTox Green fluorescence; series mostly up to 76.8 µM. In a few lines:
as §2

Test [9] is described as follows: qHTS assay to identify small molecule antagonists of the estrogen receptor alpha (ER-alpha) signaling pathway using the BG1 cell line in the presence of 0.1 nM 17-beta-estradiol - cell viability counter screen (AID 1259241). Note: nearly all actives have a fitted effect of over 40% in size. Note: potency is the fitted concentration of half-maximal effect. To be noted: VM7Luc4E2 (BG1) viability, CellTiter-Fluor protease, 22 h, 0.1 nM estradiol agonist added; series mostly up to 92.4 µM. Summed up:
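VM7Luc4E2 cells (endogenous full-length ER-alpha, 4xERE-luciferase), cultured 5 days in charcoal-stripped serum, exposed to compounds with 0.1 nM 17beta-estradiol (final) for 22 hr at 37C. Viability read in same wells as live-cell protease fluorescence after 30 min.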

Test [10] in a line: qHTS assay to identify small molecule antagonists of the androgen receptor (AR) signaling pathway using the MDA cell line in the presence of 0.5 nM R1881 - cell viability counter screen (AID 1259242). Note: nearly all actives have a fitted effect of over 45% in size. Note: potency is the fitted concentration of half-maximal effect. Particulars: MDA-kb2 viability, CellTiter-Fluor protease fluorescence, 16 h; series mostly up to 92.4 µM. Summed up: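 Steps: plate MDA-kb2 cells, rest 5 hr at 37C without CO2; pin in compounds in DMSO; add R1881 to 0.5 nM final; incubate 16 hr; add CellTiter-Fluor, 30 min; read fluorescence.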

The target in test [11] is Estrogen receptor (Homo sapiens) (UniProt P03372). The experiment in a line: qHTS assay to identify small molecule antagonists of the estrogen receptor alpha (ER-alpha) signaling pathway using the BG1 cell line in the presence of 0.1 nM 17-beta-estradiol (AID 1259244). Note: nearly all actives have a fitted effect of over 50% in size. Note: potency is the fitted concentration of half-maximal effect. To be noted: VM7Luc4E2 (BG1) ERE-luciferase, antagonist mode, 0.1 nM E2, 22 h; series mostly up to 92.4 µM. Summed up: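 Antagonist mode: compounds in DMSO are pinned onto VM7Luc4E2 reporter cells, 0.1 nM final 17beta-estradiol is added, and after 22 h at 37C luciferase luminescence is measured with ONE-Glo.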

The nature of test [12]: qHTS assay to identify small molecule HDAC inhibitors (AID 1259364). Note: potency is the fitted concentration of half-maximal effect.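 Note: wild-type HCT-116 cells with endogenous class I/II HDAC activity; nearly all actives have a fitted effect of over 45% in size.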 To be noted: HCT-116 HDAC-Glo I/II luminescence, 2 h; series mostly up to 92.4 µM. In a few lines:
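Cells (HCT-116, wild type) are seeded at 1,500 per well, incubated overnight, treated with compound in DMSO for 2 hr, then developed with HDAC-Glo I/II reagent for 30 min at room temperature.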

A short description of test [13]: qHTS assay to identify small molecule HDAC inhibitors - cell viability counter screen (AID 1259365). Note: nearly all actives have a fitted effect of over 50% in size. To be noted: HCT-116 viability, CellTiter-Glo ATP luminescence, 2 h; series mostly up to 92.4 µM. Summed up: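 Wild-type HCT-116 cells, 1,500/well, cultured overnight, then compound-treated 2 h at 37 C. Viability measured as ATP luminescence with CellTiter-Glo after 30 min at room temperature.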

Test [14] can be described thus: qHTS assay to identify small molecule agonists of the sonic hedgehog signaling (Shh) pathway - cell viability counter screen (AID 1259366). Note: nearly all actives have a fitted effect of over 50% in size. Note: potency is the fitted concentration of half-maximal effect. Particulars: NIH/3T3 Gli1-Luc viability, CellTiter-Fluor, 24 h; series mostly up to 92.4 µM. Summed up:
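NIH/3T3-derived Gli1-Luc reporter cells, 2,000 per well, received compound after 4 h and were treated about 23 h at 37C. Viability measured in the same wells by CellTiter-Fluor fluorescence after 1 h.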

The nature of test [15]: qHTS assay to identify small molecule antagonists of the sonic hedgehog signaling (Shh) pathway - cell viability counter screen (AID 1259367). Note: nearly all actives have a fitted effect of over 55% in size. Note: potency is the fitted concentration of half-maximal effect. To be noted: NIH/3T3 Gli1-Luc viability, CellTiter-Fluor, 24 h; series mostly up to 92.4 µM. In a few lines:
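Cytotoxicity was assessed in parallel with Shh reporter activity by measuring live-cell protease fluorescence (CellTiter-Fluor) in NIH/3T3 cells stably carrying Gli1-Luc, treated with compound under conditioned medium stimulation for 23 hr plus 1 hr reagent incubation.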

Test [16] in a line: qHTS assay to identify small molecule agonists of the sonic hedgehog signaling (Shh) pathway (AID 1259368; calls by dose curve;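 note: NIH/3T3-derived 3T3Gli1-Luc cells carrying a stable Gli1-driven firefly luciferase reporter; nearly all actives have a fitted effect of over 15% in size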). To be noted: NIH/3T3 Gli1-Luc reporter, luciferase, 24 h; series mostly up to 92.4 µM. Summed up: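 Cells of a mouse NIH/3T3 clone stably expressing luciferase under the Gli1 transcriptional response element are exposed to test chemicals for 24 hr at 37 C. Pathway activation is detected as a rise in luminescence.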

A short description of test [17]: A CellTox Green Cytotoxicity Assay to monitor cytotoxicity in HEK293 cells - 16 hour (AID 1224888). Note: nearly all actives have a fitted effect of over 35% in size. To be noted: CellTox Green fluorescence; series mostly up to 76.8 µM. In a few lines: as §1
Test [18] can be described thus: qHTS RealTime-Glo MT Cell Viability Assay in HepG2 cells - 0 hour (AID 1224889). Note: nearly all actives have a fitted effect of over 50% in size. To be noted: RealTime-Glo luminescence; series mostly up to 76.8 µM. Summed up:
as §3

The nature of test [19]: qHTS assay to identify small molecule phospholipidosis (PLD) inducers (AID 1259344; active = well fitted curve in the direction sought with a large enough effect; an effect the other way counts as inactive or inconclusive). Particulars: HepG2 phospholipidosis, LipidTOX Red imaging, 24 h; series mostly up to 38.3 µM. In a few lines: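 Cells (HepG2, 900 per well) attach for 4 h, receive LipidTOX Red and compound together, incubate 24 h at 37 C, are fixed 30 min with paraformaldehyde/Hoechst, then imaged at one site per well.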

Chain of Estrogen receptor (Homo sapiens) (P03372 whole entry, looked up): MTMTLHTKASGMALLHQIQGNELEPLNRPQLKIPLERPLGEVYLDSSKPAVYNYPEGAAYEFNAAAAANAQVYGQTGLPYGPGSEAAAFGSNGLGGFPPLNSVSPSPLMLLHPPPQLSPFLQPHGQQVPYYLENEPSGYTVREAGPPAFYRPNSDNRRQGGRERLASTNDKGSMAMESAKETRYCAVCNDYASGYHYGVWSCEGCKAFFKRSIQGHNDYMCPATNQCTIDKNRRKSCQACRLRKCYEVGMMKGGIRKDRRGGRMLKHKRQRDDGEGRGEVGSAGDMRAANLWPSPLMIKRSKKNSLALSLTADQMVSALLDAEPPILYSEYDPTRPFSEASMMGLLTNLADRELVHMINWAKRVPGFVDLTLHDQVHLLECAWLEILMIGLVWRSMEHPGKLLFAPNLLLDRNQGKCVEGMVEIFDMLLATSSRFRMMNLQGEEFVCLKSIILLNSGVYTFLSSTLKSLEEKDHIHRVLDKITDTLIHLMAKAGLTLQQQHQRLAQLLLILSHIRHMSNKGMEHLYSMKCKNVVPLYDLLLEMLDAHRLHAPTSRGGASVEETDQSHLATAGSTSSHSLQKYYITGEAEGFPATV

Consider `CN(C)c1ccc(N=O)cc1`, for which the Potency was 11 µM (active) and 19.5 µM (active) in test [1]; 39 µM (active) in [3]; 55.1 µM (active) and 43.6 µM (active) in [5]; 15.5 µM (active) and 24.5 µM (active) in test [6]; 15.5 µM (active) and 21.9 µM (active) in test [7]; 61.3 µM (active) in test [9]. For the same compound, the Potency in test [10] was 48.7 µM (active) and 48.6 µM (active); in [11] it was 43.4 µM (active) and inactive; in test [14], 21.8 µM (active) and 21.7 µM (active); in test [15] it was 24.4 µM (active) and 27.3 µM (active). Moreover, the Potency result in test [2], in [4], in [8], in test [12], in test [13] and in test [16] was “inactive” throughout.

As for `C[Si](Cn1cncn1)(c1ccc(F)cc1)c1ccc(F)cc1`, the Potency entry in test [1] is “inactive and 54.9 µM (active)”; in test [3], 50.6 µM (active) and 49 µM (active); in [6], 25.4 µM (active) and 21.9 µM (active). In addition, the Potency entry in test [2], in [4], in [5], in test [17], in test [8] and in test [9] was “inactive” in each case. Besides, the Potency result in test [10], in test [12], in test [13], in [14], in test [15] and in test [16] was “inactive” each time. In test [18], the result was inactive.

For the compound `COC1CC(=C(c2cccs2)c2cccs2)C[N+](C)(C)C1` (configuration not stated), the Potency entry in test [1], in test [2], in test [3], in test [4], in test [5] and in test [6] was “inactive” in each case. Also, the Potency result in test [7], in [8], in [9], in test [10], in [11] and in test [12] was “inactive” each time. Besides, the Potency result in test [13], in [14], in test [15] and in test [16] was “inactive” in each case. Besides, the result in test [18] and in [19] was inactive.

With `C=CCc1ccccc1O`, the Potency entry in test [1], in test [2], in test [3], in test [4], in test [5] and in [6] was “inactive” in each case. The Potency result in test [7], in [8], in test [9], in test [10], in [11] and in [12] was “inactive” each time. The Potency result in [14], in [15] and in test [16] was “inactive” in each case. The outcome in test [18] was inactive.

With `C1CCNCC1`, the Potency entry in test [1], in test [2], in test [3], in test [4], in test [5] and in [6] was “inactive” throughout. Besides, the Potency entry in test [7], in test [8], in test [9], in test [10], in [11] and in test [12] was “inactive” each time. Further, the Potency entry in test [14], in test [15] and in test [16] was “inactive” in each case. For the same compound, the compound was classed as inactive in test [18].

As to `Nc1ccccc1C(=O)OCCc1ccccc1`, the Potency in test [1] is 21.9 µM (active); in test [3] it was 21.9 µM (active); in [4], “inactive and 34.7 µM (active)”; in test [6], 21.9 µM (active); in test [7] it was 21.9 µM (active); in test [8], “inactive and 24.5 µM (active)”. Also, the Potency in test [12] is 9.73 µM (active) and 3.86 µM (active). Also, the Potency result in test [2], in test [5], in test [9], in test [10], in [14] and in test [15] was “inactive” each time. Moreover, the outcome in test [18] was inactive.

In the case of `O=C(O)C(Cl)(Cl)Br`, the Potency entry in [1], in test [2], in test [3], in test [4], in [5] and in test [6] was “inactive” in each case. The Potency result in test [7], in test [8], in test [9], in test [10], in [12] and in test [13] was “inactive” in each case. The Potency entry in test [14], in test [15] and in [16] was “inactive” each time. Also, the compound was classed as inactive in test [18].
